{"source": "the supplement of paper PMC12067093", "about": "“Discovery and optimisation of a covalent ligand for TRIM25 and its application to targeted protein ubiquitination” (Chemical Science, 2025)", "compound": "Cc1cc(ccc1-c1ccccc1)C(=O)N1CCCN(CC1)C(=O)CCl [compound 10]", "test": "probe-labelled cysteine peptide fold change vs DMSO (competition) (log2 fold change); higher = less target engagement (more negative = stronger competition)", "conditions": "THP-1, incubation time: 4 h", "note": "Of roughly 21,000 targets only a part is listed; those with the largest changes were picked by preference.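 Note: competitive profiling in live THP-1 cells: cysteine peptides tagged with an iodoacetamide desthiobiotin (IA-DTB) probe, intensity after compound treatment relative to DMSO-treated cells.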", "data": [{"target": "PCID2_Q5JVF3_152_VCASDTR (UniProt Q5JVF3)", "values": [{"measurement": "probe-labelled cysteine peptide fold change", "setting": "10 µM", "result": 0.19}, {"measurement": "probe-labelled cysteine peptide fold change", "setting": "50 µM", "result": 0.0189}]}, {"target": "PIK3C2A_O00443_541_HLYQIEKPCK (UniProt O00443)", "values": [{"measurement": "probe-labelled cysteine peptide fold change", "setting": "10 µM", "result": -0.457}, {"measurement": "probe-labelled cysteine peptide fold change", "setting": "50 µM", "result": -1.29}]}, {"target": "PDSS2_Q86YH6_71_CLLSDELSNIAMQVR (UniProt Q86YH6)", "values": [{"measurement": "probe-labelled cysteine peptide fold change", "setting": "10 µM", "result": -0.424}, {"measurement": "probe-labelled cysteine peptide fold change", "setting": "50 µM", "result": -2.09}]}, {"target": "PLA2G4C_Q9UP65_351_KTGICASK (UniProt Q9UP65)", "values": [{"measurement": "probe-labelled cysteine peptide fold change", "setting": "10 µM", "result": -0.289}, {"measurement": "probe-labelled cysteine peptide fold change", "setting": "50 µM", "result": -1.38}]}, {"target": "PCBP1_Q15365_158_AITIAGVPQSVTECVK (UniProt Q15365)", "sequence (Q15365 whole entry, looked up)": "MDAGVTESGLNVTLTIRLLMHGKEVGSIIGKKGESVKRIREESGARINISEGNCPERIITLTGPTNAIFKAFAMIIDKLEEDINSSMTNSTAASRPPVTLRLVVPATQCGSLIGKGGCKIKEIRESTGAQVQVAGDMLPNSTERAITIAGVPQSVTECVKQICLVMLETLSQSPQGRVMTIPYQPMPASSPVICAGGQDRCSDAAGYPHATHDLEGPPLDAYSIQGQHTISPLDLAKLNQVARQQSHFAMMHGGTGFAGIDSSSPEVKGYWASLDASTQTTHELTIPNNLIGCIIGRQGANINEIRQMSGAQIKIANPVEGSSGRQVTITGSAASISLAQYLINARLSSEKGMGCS", "values": [{"measurement": "probe-labelled cysteine peptide fold change", "setting": "10 µM", "result": 0.332}, {"measurement": "probe-labelled cysteine peptide fold change", "setting": "50 µM", "result": -0.0314}]}, {"target": "PATZ1_Q9HBE1_610_KYPCPECGSFFR (UniProt Q9HBE1)", "values": [{"measurement": "probe-labelled cysteine peptide fold change", "setting": "10 µM", "result": 0.149}, {"measurement": "probe-labelled cysteine peptide fold change", "setting": "50 µM", "result": 0.151}]}, {"target": "PPA1_Q15181_114_HTGCCGDNDPIDVCEIGSK (UniProt Q15181)", "values": [{"measurement": "probe-labelled cysteine peptide fold change", "setting": "10 µM", "result": 0.105}, {"measurement": "probe-labelled cysteine peptide fold change", "setting": "50 µM", "result": 0.181}]}, {"target": "PECAM1_P16284_109_CTVIVNNK (UniProt P16284)", "values": [{"measurement": "probe-labelled cysteine peptide fold change", "setting": "10 µM", "result": 0.0288}, {"measurement": "probe-labelled cysteine peptide fold change", "setting": "50 µM", "result": 0.348}]}, {"target": "POLR2A_P24928_451_HMCDGDIVIFNR (UniProt P24928)", "values": [{"measurement": "probe-labelled cysteine peptide fold change", "setting": "10 µM", "result": -0.0734}, {"measurement": "probe-labelled cysteine peptide fold change", "setting": "50 µM", "result": -0.107}]}, {"target": "PIBF1_Q8WXW3_334_CAHEEDRLER (UniProt Q8WXW3)", "sequence (Q8WXW3 whole entry, looked up)": "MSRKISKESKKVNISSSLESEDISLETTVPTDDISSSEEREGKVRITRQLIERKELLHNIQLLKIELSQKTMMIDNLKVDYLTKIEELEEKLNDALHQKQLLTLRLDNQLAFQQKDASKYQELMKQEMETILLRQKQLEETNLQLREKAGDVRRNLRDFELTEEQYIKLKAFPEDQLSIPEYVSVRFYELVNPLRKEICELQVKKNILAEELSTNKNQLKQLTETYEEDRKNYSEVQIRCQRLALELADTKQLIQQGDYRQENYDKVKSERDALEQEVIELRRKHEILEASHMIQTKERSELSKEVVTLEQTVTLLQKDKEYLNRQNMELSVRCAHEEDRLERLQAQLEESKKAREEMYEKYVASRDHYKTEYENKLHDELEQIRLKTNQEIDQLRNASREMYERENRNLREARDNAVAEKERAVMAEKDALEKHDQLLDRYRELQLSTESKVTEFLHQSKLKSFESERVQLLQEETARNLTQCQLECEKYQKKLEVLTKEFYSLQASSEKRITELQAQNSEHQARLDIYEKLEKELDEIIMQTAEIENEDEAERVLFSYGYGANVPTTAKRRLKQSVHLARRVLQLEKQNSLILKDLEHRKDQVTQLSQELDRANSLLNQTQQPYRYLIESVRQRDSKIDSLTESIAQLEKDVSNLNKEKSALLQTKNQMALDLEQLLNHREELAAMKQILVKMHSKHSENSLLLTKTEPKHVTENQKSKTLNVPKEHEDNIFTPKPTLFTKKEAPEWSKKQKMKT", "values": [{"measurement": "probe-labelled cysteine peptide fold change", "setting": "10 µM", "result": 0.47}, {"measurement": "probe-labelled cysteine peptide fold change", "setting": "50 µM", "result": 1.41}]}, {"target": "PFN1_P07737_128_KCYEMASHLRR (UniProt P07737)", "values": [{"measurement": "probe-labelled cysteine peptide fold change", "setting": "10 µM", "result": -0.531}, {"measurement": "probe-labelled cysteine peptide fold change", "setting": "50 µM", "result": -0.695}]}, {"target": "PGK1_P00558_316_TGQATVASGIPAGWMGLDCGPESSK (UniProt P00558)", "sequence (P00558 whole entry, looked up)": "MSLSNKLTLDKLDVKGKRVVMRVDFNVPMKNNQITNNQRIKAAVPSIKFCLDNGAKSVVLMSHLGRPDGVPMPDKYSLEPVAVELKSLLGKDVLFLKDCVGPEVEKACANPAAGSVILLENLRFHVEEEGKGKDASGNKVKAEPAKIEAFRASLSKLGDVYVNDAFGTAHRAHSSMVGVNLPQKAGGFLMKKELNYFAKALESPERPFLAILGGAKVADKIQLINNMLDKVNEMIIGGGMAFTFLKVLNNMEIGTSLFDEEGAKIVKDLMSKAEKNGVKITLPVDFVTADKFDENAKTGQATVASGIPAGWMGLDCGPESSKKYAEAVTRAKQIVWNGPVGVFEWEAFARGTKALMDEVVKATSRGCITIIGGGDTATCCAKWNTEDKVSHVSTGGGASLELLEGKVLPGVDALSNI", "values": [{"measurement": "probe-labelled cysteine peptide fold change", "setting": "10 µM", "result": -0.217}, {"measurement": "probe-labelled cysteine peptide fold change", "setting": "50 µM", "result": 0.0673}]}, {"target": "PREX1_Q8TCU6_1173_DSYSECNSNR (UniProt Q8TCU6)", "sequence (Q8TCU6 whole entry, looked up)": "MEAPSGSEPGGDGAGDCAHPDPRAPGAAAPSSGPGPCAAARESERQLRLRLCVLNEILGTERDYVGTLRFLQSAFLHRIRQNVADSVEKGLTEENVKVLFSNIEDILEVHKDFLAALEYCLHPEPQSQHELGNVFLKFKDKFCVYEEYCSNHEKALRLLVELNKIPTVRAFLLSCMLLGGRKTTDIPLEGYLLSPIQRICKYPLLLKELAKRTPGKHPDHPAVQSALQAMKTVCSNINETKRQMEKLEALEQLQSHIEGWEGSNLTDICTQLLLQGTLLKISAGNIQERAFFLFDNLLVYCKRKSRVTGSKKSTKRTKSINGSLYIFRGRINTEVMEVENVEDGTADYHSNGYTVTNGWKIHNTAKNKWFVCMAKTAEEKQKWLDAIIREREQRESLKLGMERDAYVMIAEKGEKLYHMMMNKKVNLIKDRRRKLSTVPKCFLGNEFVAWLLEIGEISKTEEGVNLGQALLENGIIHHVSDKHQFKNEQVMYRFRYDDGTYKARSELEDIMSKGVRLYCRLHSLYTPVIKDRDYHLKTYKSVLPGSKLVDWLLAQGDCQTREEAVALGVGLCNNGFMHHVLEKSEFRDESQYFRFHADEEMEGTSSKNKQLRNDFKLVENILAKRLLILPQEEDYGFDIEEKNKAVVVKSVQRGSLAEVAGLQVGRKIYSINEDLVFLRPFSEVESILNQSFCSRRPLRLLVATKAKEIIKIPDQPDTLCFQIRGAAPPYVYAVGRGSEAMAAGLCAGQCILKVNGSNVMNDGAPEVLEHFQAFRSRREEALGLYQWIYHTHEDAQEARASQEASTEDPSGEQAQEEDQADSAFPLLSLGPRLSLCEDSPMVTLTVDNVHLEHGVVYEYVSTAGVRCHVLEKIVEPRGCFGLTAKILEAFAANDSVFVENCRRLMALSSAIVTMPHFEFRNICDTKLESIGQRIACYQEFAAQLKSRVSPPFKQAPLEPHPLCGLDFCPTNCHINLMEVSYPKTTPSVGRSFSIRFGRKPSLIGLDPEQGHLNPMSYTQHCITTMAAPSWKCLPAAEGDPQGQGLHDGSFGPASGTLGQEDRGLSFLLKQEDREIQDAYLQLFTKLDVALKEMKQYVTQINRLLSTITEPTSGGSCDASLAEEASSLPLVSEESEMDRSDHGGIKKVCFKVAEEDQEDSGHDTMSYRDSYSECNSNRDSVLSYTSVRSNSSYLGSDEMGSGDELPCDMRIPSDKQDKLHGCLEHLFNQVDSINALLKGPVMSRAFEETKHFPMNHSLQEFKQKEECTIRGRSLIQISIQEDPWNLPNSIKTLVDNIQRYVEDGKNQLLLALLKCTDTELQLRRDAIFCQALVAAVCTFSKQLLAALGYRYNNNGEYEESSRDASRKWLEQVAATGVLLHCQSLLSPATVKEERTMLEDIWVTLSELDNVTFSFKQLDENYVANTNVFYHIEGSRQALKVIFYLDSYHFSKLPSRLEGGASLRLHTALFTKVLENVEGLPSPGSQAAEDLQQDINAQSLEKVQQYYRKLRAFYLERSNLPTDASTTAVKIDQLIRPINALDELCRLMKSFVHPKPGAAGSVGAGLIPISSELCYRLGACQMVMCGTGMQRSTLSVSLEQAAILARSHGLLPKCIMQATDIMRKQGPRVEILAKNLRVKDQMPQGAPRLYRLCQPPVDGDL", "values": [{"measurement": "probe-labelled cysteine peptide fold change", "setting": "10 µM", "result": 0.634}, {"measurement": "probe-labelled cysteine peptide fold change", "setting": "50 µM", "result": 1.39}]}, {"target": "PCCA_P05165_398_INGWAVECR (UniProt P05165)", "sequence (P05165 whole entry, looked up)": "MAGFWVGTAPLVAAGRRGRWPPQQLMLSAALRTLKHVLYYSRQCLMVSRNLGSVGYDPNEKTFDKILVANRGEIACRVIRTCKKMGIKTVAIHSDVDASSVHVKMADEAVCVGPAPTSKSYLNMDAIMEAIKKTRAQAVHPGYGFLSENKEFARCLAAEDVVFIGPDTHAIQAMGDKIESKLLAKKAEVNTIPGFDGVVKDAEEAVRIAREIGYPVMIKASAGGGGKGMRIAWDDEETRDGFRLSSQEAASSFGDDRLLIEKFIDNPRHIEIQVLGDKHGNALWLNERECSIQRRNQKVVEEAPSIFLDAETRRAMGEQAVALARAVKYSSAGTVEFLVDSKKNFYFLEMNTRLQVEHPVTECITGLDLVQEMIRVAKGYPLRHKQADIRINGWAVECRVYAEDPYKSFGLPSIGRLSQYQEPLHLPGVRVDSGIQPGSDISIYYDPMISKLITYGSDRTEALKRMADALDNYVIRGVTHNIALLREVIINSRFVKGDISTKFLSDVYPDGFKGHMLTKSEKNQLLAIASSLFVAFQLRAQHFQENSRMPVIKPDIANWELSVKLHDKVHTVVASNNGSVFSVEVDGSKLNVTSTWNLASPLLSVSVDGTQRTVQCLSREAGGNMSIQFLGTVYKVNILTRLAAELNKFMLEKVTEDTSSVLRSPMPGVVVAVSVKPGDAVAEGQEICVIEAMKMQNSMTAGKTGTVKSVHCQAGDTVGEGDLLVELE", "values": [{"measurement": "probe-labelled cysteine peptide fold change", "setting": "10 µM", "result": 0.181}, {"measurement": "probe-labelled cysteine peptide fold change", "setting": "50 µM", "result": 0.357}]}, {"target": "PGGT1B_P53609_162_ALQLEDGSFCAVPEGSENDMR (UniProt P53609)", "values": [{"measurement": "probe-labelled cysteine peptide fold change", "setting": "10 µM", "result": -0.0186}, {"measurement": "probe-labelled cysteine peptide fold change", "setting": "50 µM", "result": -0.573}]}, {"target": "PLCG2_P16885_791_SDELSFCR (UniProt P16885)", "values": [{"measurement": "probe-labelled cysteine peptide fold change", "setting": "10 µM", "result": -0.0321}, {"measurement": "probe-labelled cysteine peptide fold change", "setting": "50 µM", "result": -0.0713}]}, {"target": "PM20D2_Q8IYS1_14_MRPGGERPVEGGACNGR (UniProt Q8IYS1)", "values": [{"measurement": "probe-labelled cysteine peptide fold change", "setting": "10 µM", "result": -0.16}, {"measurement": "probe-labelled cysteine peptide fold change", "setting": "50 µM", "result": -0.608}]}, {"target": "PLBD2_Q8NHP8_492_YNDFLHDPLSLCK (UniProt Q8NHP8)", "values": [{"measurement": "probe-labelled cysteine peptide fold change", "setting": "10 µM", "result": 0.0964}, {"measurement": "probe-labelled cysteine peptide fold change", "setting": "50 µM", "result": -0.267}]}, {"target": "PDIA4_P13667_555_DVLIEFYAPWCGHCK<|>PDIA3_P30101_406_DVLIEFYAPWCGHCK (UniProt P30101+P13667)", "values": [{"measurement": "probe-labelled cysteine peptide fold change", "setting": "10 µM", "result": -0.287}, {"measurement": "probe-labelled cysteine peptide fold change", "setting": "50 µM", "result": -1.09}]}, {"target": "PCBP2_Q15366_158_AITIAGIPQSIIECVK (UniProt Q15366)", "values": [{"measurement": "probe-labelled cysteine peptide fold change", "setting": "10 µM", "result": 0.149}, {"measurement": "probe-labelled cysteine peptide fold change", "setting": "50 µM", "result": -0.0185}]}, {"target": "PML_P29590_479+484_CSQTQCPR (UniProt P29590)", "values": [{"measurement": "probe-labelled cysteine peptide fold change", "setting": "10 µM", "result": -0.494}, {"measurement": "probe-labelled cysteine peptide fold change", "setting": "50 µM", "result": -1.17}]}, {"target": "POLK_Q9UBT6_545_SIIGFLQAGNQALSATECTLEK (UniProt Q9UBT6)", "sequence (Q9UBT6 whole entry, looked up)": "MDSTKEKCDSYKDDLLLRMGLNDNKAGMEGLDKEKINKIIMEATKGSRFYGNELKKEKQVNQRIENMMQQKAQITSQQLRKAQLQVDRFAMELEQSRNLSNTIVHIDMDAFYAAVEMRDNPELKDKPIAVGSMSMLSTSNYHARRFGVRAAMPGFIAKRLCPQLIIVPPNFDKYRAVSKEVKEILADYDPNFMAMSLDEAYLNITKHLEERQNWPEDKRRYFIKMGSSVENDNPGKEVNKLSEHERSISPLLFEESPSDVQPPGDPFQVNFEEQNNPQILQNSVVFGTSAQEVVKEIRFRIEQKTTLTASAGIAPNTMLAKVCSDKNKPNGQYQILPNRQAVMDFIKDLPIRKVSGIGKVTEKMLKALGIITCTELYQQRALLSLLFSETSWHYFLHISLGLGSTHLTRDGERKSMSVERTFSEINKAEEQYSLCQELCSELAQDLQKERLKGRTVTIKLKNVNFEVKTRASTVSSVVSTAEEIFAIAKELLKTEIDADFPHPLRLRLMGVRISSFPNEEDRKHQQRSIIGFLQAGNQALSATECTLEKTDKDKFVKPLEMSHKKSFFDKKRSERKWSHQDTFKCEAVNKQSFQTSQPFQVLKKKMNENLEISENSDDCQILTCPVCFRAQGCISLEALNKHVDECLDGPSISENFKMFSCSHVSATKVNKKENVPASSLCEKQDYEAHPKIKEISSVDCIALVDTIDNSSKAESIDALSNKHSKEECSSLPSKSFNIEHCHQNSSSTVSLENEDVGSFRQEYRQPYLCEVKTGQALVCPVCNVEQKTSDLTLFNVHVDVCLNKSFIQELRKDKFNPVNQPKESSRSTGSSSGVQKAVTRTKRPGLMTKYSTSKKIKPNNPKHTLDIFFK", "values": [{"measurement": "probe-labelled cysteine peptide fold change", "setting": "10 µM", "result": -0.695}, {"measurement": "probe-labelled cysteine peptide fold change", "setting": "50 µM", "result": -0.377}]}, {"target": "PDIA4_P13667_91+94_DTVLLEFYAPWCGHCK (UniProt P13667)", "values": [{"measurement": "probe-labelled cysteine peptide fold change", "setting": "10 µM", "result": -0.227}, {"measurement": "probe-labelled cysteine peptide fold change", "setting": "50 µM", "result": -1.17}]}, {"target": "PITPNB_P48739_13_VVLPCSVQEYQVGQLYSVAEASK (UniProt P48739)", "sequence (P48739 whole entry)": "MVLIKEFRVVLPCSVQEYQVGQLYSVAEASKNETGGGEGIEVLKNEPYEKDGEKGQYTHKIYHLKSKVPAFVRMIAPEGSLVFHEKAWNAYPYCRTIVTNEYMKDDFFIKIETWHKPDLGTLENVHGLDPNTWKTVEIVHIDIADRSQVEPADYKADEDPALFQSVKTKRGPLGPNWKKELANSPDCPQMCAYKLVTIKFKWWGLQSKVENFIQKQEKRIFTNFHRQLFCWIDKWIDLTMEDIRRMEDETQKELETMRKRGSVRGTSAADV", "values": [{"measurement": "probe-labelled cysteine peptide fold change", "setting": "10 µM", "result": -0.0113}, {"measurement": "probe-labelled cysteine peptide fold change", "setting": "50 µM", "result": 0.103}]}, {"target": "PDIA6_Q15084_291_RTCEEHQLCVVAVLPHILDTGAAGR (UniProt Q15084)", "values": [{"measurement": "probe-labelled cysteine peptide fold change", "setting": "10 µM", "result": 0.0625}, {"measurement": "probe-labelled cysteine peptide fold change", "setting": "50 µM", "result": -0.132}]}, {"target": "POP1_Q99575_745_RSEVPCAPMPK (UniProt Q99575)", "values": [{"measurement": "probe-labelled cysteine peptide fold change", "setting": "10 µM", "result": -0.238}, {"measurement": "probe-labelled cysteine peptide fold change", "setting": "50 µM", "result": -0.307}]}, {"target": "PKN3_Q6P5Z2_131_QGAENMTHTCASGTPK (UniProt Q6P5Z2)", "values": [{"measurement": "probe-labelled cysteine peptide fold change", "setting": "10 µM", "result": -0.00333}, {"measurement": "probe-labelled cysteine peptide fold change", "setting": "50 µM", "result": -0.199}]}, {"target": "PCCB_P05166_291_DFFNYLPLSSQDPAPVRECHDPSDR (UniProt P05166)", "values": [{"measurement": "probe-labelled cysteine peptide fold change", "setting": "10 µM", "result": -0.474}, {"measurement": "probe-labelled cysteine peptide fold change", "setting": "50 µM", "result": -0.454}]}, {"target": "POLE_Q07864_600_HALEEEEKVPVEQVTNFEEVCDEIK (UniProt Q07864)", "values": [{"measurement": "probe-labelled cysteine peptide fold change", "setting": "10 µM", "result": -0.247}, {"measurement": "probe-labelled cysteine peptide fold change", "setting": "50 µM", "result": -1.05}]}, {"target": "PELP1_Q8IZL8_71_SAPHLPGLMCLLR (UniProt Q8IZL8)", "values": [{"measurement": "probe-labelled cysteine peptide fold change", "setting": "10 µM", "result": -1.13}, {"measurement": "probe-labelled cysteine peptide fold change", "setting": "50 µM", "result": -0.883}]}]}
